According to PubChem BioAssay:
This is one part of the list. Calls of active or inactive are those of the source.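 How the source made its calls: active means mean activation across triplicate tests above the threshold derived from the earlier primary screen (cut at about 5.5% in these data); inactive means the rest.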

The molecules below were run on Nuclear hormone receptor DAF-12 (Haemonchus contortus) (assay: hcDAF-12 luciferase reporter activation, retest – cell-based, luminescence, HEK293, lit1-tk-luc, triplicate, confirmation (AID 743032;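 further: 0% = DMSO only wells and 100% = 3 µM Δ7-dafachronic acid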)). Details: HEK293 hcDAF-12 lit1-tk-luc reporter, at 6.8 µM, stronger effect = higher value, % of Δ7-dafachronic acid response.

activation, inactive:
C/C(=N/NC(=S)Nc1ccccc1)c1ccc2c(c1)OCO2 0.89%
N[C@@H](Cc1ccccc1)C(=O)N1CCC(C(=O)NCC(=O)Nc2ccc(F)cc2)CC1 0.19%
Cc1nn(CCOc2ccccc2)c(=O)n1-c1ccccc1F 5.42%
CCc1ccc(-c2cc(C(=O)NN3CCN(C)CC3)c3ccccc3n2)cc1 0.58%
O=C(Cn1ccc([N+](=O)[O-])n1)NCc1cccs1 1.71%
O=C(COc1cccc(Cl)c1)NCc1ccccc1 0.38%
NNc1nc2c(Cl)cccc2s1 1.23%
Cc1cc(O)c(C(=O)/C=C/c2c(F)c(F)c(F)c(F)c2F)c(=O)o1 -1.06%

activation, active:
Cc1ccc(S(=O)(=O)Nc2nc3ccccc3nc2N2CCc3ccccc3C2)cc1 8.94%
Cc1cccc(Nc2nc(-c3ccccc3)cs2)n1 16%
c1ccc2sc(NN=C3CCCC3)nc2c1 6.89%
O=C(OCC(=O)c1c[nH]c2ccccc12)c1cccc(O)c1 7.43%
Cc1ccc(-c2nc3ccccc3[nH]2)cc1N 10.4%
